POLK inh: blocks human DNA polymerase kappa activity | Q9UBT6 | purified Pol kappa, fluorescent DNA synthesis assay, 10 min | Potency, µM (titrated, usually from 107 µM), for the others: top-dose activity, negative = inhibition, actives largely listed as inhibitors | 400,000 compounds, 0.53% hits | AID 588579; also: potency is read from the fitted curve at half-maximal effect; % is scaled to controls: 0 for no effect and ±100 for the full control effect
Target sequence (Q9UBT6 whole entry, looked up): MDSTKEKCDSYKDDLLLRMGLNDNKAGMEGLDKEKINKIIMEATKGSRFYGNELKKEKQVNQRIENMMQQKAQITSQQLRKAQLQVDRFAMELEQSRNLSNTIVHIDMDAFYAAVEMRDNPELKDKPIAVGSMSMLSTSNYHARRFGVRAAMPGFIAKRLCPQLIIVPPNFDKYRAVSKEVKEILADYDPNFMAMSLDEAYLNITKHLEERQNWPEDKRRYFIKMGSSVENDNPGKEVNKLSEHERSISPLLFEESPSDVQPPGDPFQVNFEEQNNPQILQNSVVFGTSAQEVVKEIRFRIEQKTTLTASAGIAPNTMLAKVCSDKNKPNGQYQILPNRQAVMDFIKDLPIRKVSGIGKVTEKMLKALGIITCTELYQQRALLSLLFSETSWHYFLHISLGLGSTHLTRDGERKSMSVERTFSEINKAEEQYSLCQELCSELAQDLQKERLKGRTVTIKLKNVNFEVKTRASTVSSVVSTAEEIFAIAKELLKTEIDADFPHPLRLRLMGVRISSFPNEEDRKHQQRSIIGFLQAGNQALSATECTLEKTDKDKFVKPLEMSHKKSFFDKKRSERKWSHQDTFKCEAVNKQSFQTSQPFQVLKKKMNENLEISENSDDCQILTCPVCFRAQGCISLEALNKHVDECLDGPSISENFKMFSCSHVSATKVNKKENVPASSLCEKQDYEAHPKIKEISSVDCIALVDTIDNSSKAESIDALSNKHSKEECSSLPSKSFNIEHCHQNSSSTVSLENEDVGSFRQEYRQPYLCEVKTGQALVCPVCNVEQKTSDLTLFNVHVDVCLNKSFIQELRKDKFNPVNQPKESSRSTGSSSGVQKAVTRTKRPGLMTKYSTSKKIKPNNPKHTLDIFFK
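Here, compound and 10 nM enzyme are combined for 15 min at room temperature; adding 50 nM substrate (final) starts DNA synthesis, tracked by fluorescence at 0 and 10 min against buffer-only wells.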
Pol eta inh: blocks human DNA polymerase eta activity; Q9Y253; recombinant Pol eta, fluorescent DNA replication assay; Potency, µM (series often up to 114 µM), without a hit: at the highest dose activity change, negative = inhibition, actives largely listed as inhibitors; 390,000 compounds, 1.2% hits; AID 588591; also: potency is read from the fitted curve at half-maximal effect; % is scaled to controls: 0 for no effect and ±100 for the full control effect
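Pol eta (10 nM) was preincubated with compounds for 15 min at room temperature, after which fluorescent replication substrate (50 nM final) was added to start the reaction. Fluorescence was read kinetically at 0 and 10 min.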
Pol iota inh: inhibitors of human DNA polymerase iota; AID 588590; Potency, µM (doses to about 115 µM), inactives show at the top dose activity, negative = inhibition, hits mostly inhibitors; Pol iota fluorescent replication assay, 10 min; 390,000 compounds, 1% hits; also: potency is read from the fitted curve at half-maximal effect
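Pol iota at 10 nM preincubated 15 min with compounds at room temperature; reaction started with fluorescent substrate, 50 nM final. Fluorescence read kinetically at 0 and 10 min; buffer-only wells as negative control.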
PI5P4K alpha inh: blocks human PI5P4K alpha kinase activity; AID 652105; 330,000 compounds, 1.2% hits; max response, %; P48426; PI5P4Kalpha enzyme, ADP-Glo luminescence, 60 min; active compounds read low; active = max response of -50% or lower; inconclusive = between -30% and -50%; inactive = -30% or higher; also: value at the top dose of about 77 µM; % is scaled to controls: 0 for no effect and ±100 for the full control effect
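Reactions run in 0.038 M HEPES pH 7.4, 0.28 mM EGTA, 0.1% CHAPS and 5% DMSO, with PI5P4Kalpha, substrate, compound and 5 microM ATP final, one hour at room temperature. Readout is ADP-Glo luminescence.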
PI4K2A inh: blocks human PI4K2A kinase activity. Q9BTU6. purified PI4K2A, ADP-Glo luminescence, 1 h; active compounds read low. activity change, negative = inhibition, % at 76.9 µM. 420,000 compounds, 0.13% hits; in the data active = activity change below about -50%; inconclusive = mostly about -30% to -49%;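 also: -100% = wells without enzyme as full effect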
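Compounds are screened against recombinant PI4K2A using PI as substrate and ATP, the latter dispensed at 300 microM. Reactions run one hour at ambient temperature before ADP-Glo detection; full inhibition defined by wells lacking enzyme.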
POLB inh: inhibitors of human DNA polymerase beta. P06746. Pol beta primer extension/strand displacement, fluorescence kinetic. Potency, µM (highest dose often 114 µM), without a hit: at the top dose activity change, negative = inhibition, actives largely listed as inhibitors. 340,000 compounds, 1.3% hits; also: potency is read from the fitted curve at half-maximal effect; % is scaled to controls: 0 for no effect and ±100 for the full control effect
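Kinetic readout of DNA synthesis with strand displacement by Pol beta. Compound and 10 nM enzyme sit 15 min at room temperature; 50 nM substrate starts the reaction, read immediately and at 10 min.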
* hit, by the source's call; ? = inconclusive; / = not tested or not shown; [ ] = remark or other dose. Shown are actives, neighbours in structure and some others; about 2.8% of the full set was active somewhere. Unless noted, calls follow the shape of the dose curve; as a rule, active = well fitted inhibition curve with a large enough effect; inconclusive = small, poorly fitted or top-dose-only effect, or another doubt; inactive = no such curve, though single readings can be large or run the other way.

SMILES	POLK inh	Pol eta inh	Pol iota inh	PI5P4K alpha inh	PI4K2A inh	POLB inh
COc1ccc2c(c1)c(/C=C/c1cc[n+](C)cc1)cn2C	-19%	-15%	?	-3	-12	89µM*
c1cncc(-c2nn3c(Cn4nnc5ccccc54)nnc3s2)c1	-15%	-1%	-18%	/	-4	10%
Cc1cccc(NC(=O)CN2C(=O)N/C(=C/c3ccc(C)o3)C2=O)c1	-14%	-9%	?	-51*	2	2%
COCc1[nH]c(=S)c(C#N)cc1C(=O)OC	-36%	-2%	?	-62*	-5	15%
CC(C)=CC[C@@H](O)C1=CC(=O)c2c(O)ccc(O)c2C1=O	0.89µM*	/	/	/	/	/
CCCCCCn1c(=O)c2c(ncn2C)n(C)c1=O	/	/	/	/	0	/
CCCN(CCC)C(=O)Cn1c(=O)n(CCCCCC(=O)NCc2ccc3c(c2)OCO3)c(=O)c2sccc21	-22%	-9%	-11%	/	8	?
CCCc1ccc(OCc2nc(-c3ccc(NC(=O)c4ccco4)cc3)no2)cc1	-4%	-10%	?	-14	-17	35µM*
COc1ccc(OC)c(NC(=O)CSc2nc(-c3ccccc3C)nc3cc(=O)[nH]n23)c1	-3%	-22%	11%	/	-6	4%
O=C(O)CCc1ccc2ccccc2c1	-54%	/	?	/	/	/
CCOC(=O)c1sc(N2N=C(C)C(N=Nc3cccc(C)c3)C2=O)nc1C (stereo not drawn)	89µM*	40µM*	50µM*	?	-5	?
COc1cccc(NC(=O)C(Cc2ccccc2)NS(=O)(=O)c2ccc3c(c2)oc(=O)n3C)c1 (stereo not drawn)	-3%	-15%	2%	/	2	23%
O=C(NCc1cccc2ccccc12)C1CCCN(c2nc3ccccc3o2)C1 (stereo not drawn)	/	/	/	/	-3	/
Cc1c(N=Cc2cc(Br)cc(Br)c2O)cccc1C(=O)O	-33%	?	?	-58*	-23	-24%
CC(=O)Oc1cc(O)c2c(=O)c(OC(C)=O)c(-c3ccc(OC(C)=O)c(OC(C)=O)c3)oc2c1	7.1µM*	2.8µM*	8.9µM*	-98*	1	/
Cn1c(=O)c2cc(S(=O)(=O)N3CCN(c4ccccc4Cl)CC3)ccc2n(C)c1=O	/	/	/	/	1	/
CC(C)(C)CC(=O)Nc1cc2c3c(c1)CCN3C(=O)CC2	-15%	-18%	35%	0	-1	30%
COc1cc(C(=O)N=c2sccn2C)c([N+](=O)[O-])cc1OC	-34%	-15%	121%	1	-22	22%
COc1ccc2ccccc2c1C(=O)/C=C\c1ccoc1	-15%	?	?	-53*	-2	45µM*
O=C(Nc1cccc([N+](=O)[O-])c1)c1ccc2c(c1)C(=O)N(c1ccccn1)C2=O	-11%	-20%	-13%	-6	-8	45µM*
COC(=O)c1[nH]c2c(c1C)C(=O)CC(c1ccc(OC)c(OC)c1)C2 (stereo not drawn)	-19%	?	11%	-1	-8	?
CCCCN(CCCC)CCCNC(=O)C1CC(c2cc(C(F)(F)F)cc(C(F)(F)F)c2)=NO1 (stereo not drawn)	-1%	-19%	7%	1	-66*	/
CCCCCn1c(CN2CCN(c3ccc(OC)cc3)CC2)nc2c1c(=O)[nH]c(=O)n2C	-2%	-14%	9%	/	5	15%
COC(=O)c1sc2cccc(F)c2c1S(=O)(=O)N1CCN(c2ccccc2OC)CC1	-3%	-23%	18%	/	3	0%
COc1cc(NS(=O)(=O)c2cc(Br)cc3c2N(C(C)=O)C(C)C3)cc(OC)c1 (stereo not drawn)	-16%[60.1 µM]	-11%	-13%	/	-1	-16%
SMILES	POLK inh	Pol eta inh	Pol iota inh	PI5P4K alpha inh	PI4K2A inh	POLB inh
CC1CCCC(NC(=O)COC(=O)/C=C/c2ccco2)C1C (stereo not drawn)	-26%	-3%	71µM*	-8	0	/
CC1CCN(c2ccc(C(=O)O)cc2NS(=O)(=O)c2ccccc2)CC1	/	/	/	/	-9	/
NC(=O)C1CN(S(=O)(=O)c2ccc(Cl)cc2F)c2ccccc2O1 (stereo not drawn)	2%	-20%	10%	-4	1	63µM*
Cc1cc(C)c(S(=O)(=O)N(CC(=O)NCc2cccnc2)C2CCCCC2)c(C)c1	-9%	-6%	89µM*	0	-10	-27%
CC(CCC(C)C(C)(C)C)[C@@H]1CC[C@H]2C3C[C@H](OS(O)(=S)=S)[C@H]4C[C@H](OS(O)(=S)=S)[C@@H](OS(O)(=S)=S)C[C@]4(C)[C@H]3CC[C@]12C (stereo partly drawn) (tested in a mixture with another compound)	20µM*	3.5µM*	3.5µM*	?	-59*	/
O=C(O)c1[nH]c2ccccc2c1C(c1ccccc1)c1c(C(=O)O)[nH]c2ccccc12	-36%	-16%	-24%	-3	-4	?
CCCCOC(=O)C1=C(C)NC(=O)NC1c1ccc([N+](=O)[O-])s1 (stereo not drawn)	?	-27%	89µM*	-20	-17	0%
Cc1cccc2c(N=Nc3ccc(S(=O)(=O)Nc4cccc(Cl)c4)cc3[N+](=O)[O-])c(O)[nH]c12	6%	?	-9%	-71*	-6	-13%
COc1cc2c(NC3CCN(C)CC3)nc(N3CCCCC3)nc2cc1OCCOCCN(C)C	-29%	/	50µM*	/	/	/
CCN(CC)c1ccc(/C=C2/C(=O)ON=C2C)cc1	-11%[60.1 µM]	14%	?	-1	-5	7%
COc1cc(-c2cnc3c(NC=O)cc(-c4cccc(NC(C)=O)c4)cn23)cc(OC)c1OC	/	/	/	-60*	-9	/
CCOc1cc(/C=C2\CN(C)C/C(=C\c3ccc(O)c(OCC)c3)C2=O)ccc1O	-26%	45µM*	?	1	-3	20%
COc1cc2c(c(OC)c1)[C@H](/C=C/c1ccccc1)[C@@H]([C@H](O)CO)OC2	/	/	/	/	0	/
COc1cc(/C=C/C(=O)OCC(=O)Nc2ccc(S(N)(=O)=O)cc2)ccc1O	?	50µM*	?	-23	7	1%
COC(=O)C1=C(C)N(CCCC(=O)O)C(=O)NC1c1ccc(-c2ccccc2)cc1 (stereo not drawn)	-3%	0%	-4%	-75*	-3	23%
O=C(CSc1nc2ccccc2n1Cc1ccccc1Cl)NN=C/C(Br)=C/c1ccccc1	/	/	/	/	-1	/
O=C1OC(/C(=C\Nc2cc(Cl)ccc2O)[N+](=O)[O-])c2ccccc21 (stereo not drawn)	-14%	22µM*	?	-3	-10	-8%
O=C(O)c1ccc(N/N=C/c2cc3cc4c(cc3nc2Cl)OCCO4)cc1	-28%	45µM*	?	-17	-1	-12%
COc1cc(-c2noc(C)c2/C=C/c2cccc([N+](=O)[O-])c2)cc(OC)c1OC	-2%	-13%	-8%	1	-3	21%
CC(C)=NNc1cc([N+](=O)[O-])cc2c1C(=O)N(C)S2=O (stereo not drawn)	-4%	-7%	-19%	-4	-2	-1%

Bioassay records from PubChem.
